Experimental data as given in PubChem BioAssay AID1159580 (chemical genetic matrix, 2015).
Where “and” joins values, the source holds several entries; their conditions need not be identical. Identical values can stand only once. The whole screen tested about 5,500 compounds, of which about 2,000 (36%) were called active. Inconclusive results (about 18%) are left out. No stated cut-off is given here; in the data, active means normalized growth mostly below about 0.91 (no sharp cut-off); inconclusive means no clear call, values can overlap the other calls; inactive means mostly above about 0.92. Some of the results follow.

Test: chemical genetic growth profiling, strain panel (AID 1159580);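 further: tested at 20 µM; growth read once vehicle control cultures reached saturation at 30 °C; 1 = growth at the plate median or of vehicle wells; lower values mean less growth of the strain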
Conditions: growth OD

Measured: normalized growth

C/C1=C\CCC(=O)C2CC(C)(C)C2CC1 (stereo unspecified)
inactive: S. cerevisiae deletion strains, locus YBR021W, strain FUR4, hits give low values 0.997 | S. cerevisiae deletion strains, locus YBR229C, strain ROT2, hits give low values 1.02 | S. cerevisiae deletion strains, locus YCL029C, strain bik1, hits give low values 1.03 | S. cerevisiae deletion strains, locus YDL035C, strain GPR1, hits give low values 0.999 | S. cerevisiae deletion strains, locus YDL074C, strain BRE1, hits give low values 1.02 | S. cerevisiae deletion strains, locus YDL101C, strain DUN1, hits give low values 1.03 | S. cerevisiae deletion strains, locus YDL134C, strain PPH21, hits give low values 1.04 | S. cerevisiae deletion strains, locus YDL185W, strain tfp1, hits give low values 1.03 | S. cerevisiae deletion strains, locus YDL192W, strain arf1, hits give low values 1.01 | S. cerevisiae deletion strains, locus YDR101C, strain arx1, hits give low values 1 | S. cerevisiae deletion strains, locus YDR162C, strain NBP2, hits give low values 1.03 | S. cerevisiae deletion strains, locus YDR318W, strain mcm21, hits give low values 1.03 | S. cerevisiae deletion strains, locus YDR388W, hits give low values 1.03 | S. cerevisiae deletion strains, locus YDR502C, strain sam2, hits give low values 1.03 | S. cerevisiae deletion strains, locus YEL061C, strain CIN8, hits give low values 1.02 | S. cerevisiae deletion strains, locus YER110C, hits give low values 1.04 | S. cerevisiae deletion strains, locus YER155C, strain BEM2, hits give low values 1.01 | S. cerevisiae deletion strains, locus YER167W, strain BCK2, hits give low values 1.01 | S. cerevisiae deletion strains, locus YGL078C, strain dbp3, hits give low values 1.02 | S. cerevisiae deletion strains, locus YGL086W, strain mad1, hits give low values 1.02 | S. cerevisiae deletion strains, locus YGL248W, strain PDE1, hits give low values 1.03 | S. cerevisiae deletion strains, locus YGR135W, strain pre9, hits give low values 1.07 | S. cerevisiae deletion strains, locus YGR252W, strain gcn5, hits give low values 1 | S. cerevisiae deletion strains, locus YHR030C, strain SLT2, hits give low values 1.02 and 1.01 | S. cerevisiae deletion strains, locus YHR079C, strain IRE1 (second series), hits give low values 1.02 | S. cerevisiae deletion strains, locus YHR079C, strain IRE1, hits give low values 1.01 | S. cerevisiae deletion strains, locus YHR094C, strain hxt1, hits give low values 1.02 | S. cerevisiae deletion strains, locus YHR129C, strain ARP1, hits give low values 1.01 | S. cerevisiae deletion strains, locus YHR200W, strain rpn10, hits give low values 1.03 | S. cerevisiae deletion strains, locus YIL066C, strain RNR3, hits give low values 1.02 | S. cerevisiae deletion strains, locus YIL073C, strain SPO22, hits give low values 1.08 | S. cerevisiae deletion strains, locus YIL125W, strain kgd1, hits give low values 1.02 | S. cerevisiae deletion strains, locus YIR030C, strain dcg1, hits give low values 1.02 | S. cerevisiae deletion strains, locus YJL095W, strain BCK1, hits give low values 1.07 and 1.02 | S. cerevisiae deletion strains, locus YJL134W, strain LCB3, hits give low values 1.02 | S. cerevisiae deletion strains, locus YJL168C, strain set2, hits give low values 1.02 | S. cerevisiae deletion strains, locus YJL187C, strain SWE1 (second series), hits give low values 1.04 | S. cerevisiae deletion strains, locus YJR043C, strain POL32, hits give low values 1.01 | S. cerevisiae deletion strains, locus YJR066W, strain TOR1, hits give low values 0.954 | S. cerevisiae deletion strains, locus YKL009W, strain mrt4, hits give low values 0.982 | S. cerevisiae deletion strains, locus YKL068W, hits give low values 1.02 | S. cerevisiae deletion strains, locus YKL085W, strain MDH1 (second series), hits give low values 1.01 | S. cerevisiae deletion strains, locus YKL085W, strain MDH1, hits give low values 1.01 | S. cerevisiae deletion strains, locus YKL190W, strain CNB1, hits give low values 1.01 | S. cerevisiae deletion strains, locus YKR001C, strain vps1, hits give low values 1.04 | S. cerevisiae deletion strains, locus YLR039C, strain RIC1, hits give low values 1.09 | S. cerevisiae deletion strains, locus YLR058C, strain SHM2, hits give low values 1.02 | S. cerevisiae deletion strains, locus YLR102C, strain apc9, hits give low values 1.02 | S. cerevisiae deletion strains, locus YLR113W, strain HOG1, hits give low values 1.03 | S. cerevisiae deletion strains, locus YLR262C, strain YPT6, hits give low values 1.1 | S. cerevisiae deletion strains, locus YLR268W, strain sec22, hits give low values 1.01 | S. cerevisiae deletion strains, locus YLR342W, strain FKS1 (second series), hits give low values 1.03 | S. cerevisiae deletion strains, locus YLR371W, strain rom2, hits give low values 1.04 | S. cerevisiae deletion strains, locus YLR418C, strain cdc73, hits give low values 1.04 | S. cerevisiae deletion strains, locus YML016C, strain PPZ1, hits give low values 1.03 | S. cerevisiae deletion strains, locus YML032C, strain rad52, hits give low values 1.02 | S. cerevisiae deletion strains, locus YML124C, strain tub3, hits give low values 1.02 | S. cerevisiae deletion strains, locus YMR078C, strain ctf18, hits give low values 1.02 | S. cerevisiae deletion strains, locus YMR223W, strain ubp8, hits give low values 1.01 | S. cerevisiae deletion strains, locus YMR307W, strain GAS1, hits give low values 1.09 | S. cerevisiae deletion strains, locus YNL067W, strain RPL9B, hits give low values 1.03 | S. cerevisiae deletion strains, locus YNL183C, strain NPR1, hits give low values 0.954 | S. cerevisiae deletion strains, locus YNL233W, strain BNI4, hits give low values 1.05 | S. cerevisiae deletion strains, locus YNL250W, strain rad50, hits give low values 1.07 | S. cerevisiae deletion strains, locus YNL271C, strain bni1, hits give low values 1.02 | S. cerevisiae deletion strains, locus YNL298W, strain CLA4, hits give low values 1.01 | S. cerevisiae deletion strains, locus YNL307C, strain MCK1, hits give low values 1.03 | S. cerevisiae deletion strains, locus YNR052C, strain pop2, hits give low values 1.04 | S. cerevisiae deletion strains, locus YOL006C, strain TOP1, hits give low values 1.1 | S. cerevisiae deletion strains, locus YOL012C, strain htz1 1.02 | S. cerevisiae deletion strains, locus YOL147C, strain pex11, hits give low values 1.01 | S. cerevisiae deletion strains, locus YOR061W, strain CKA2, hits give low values 1.02 | S. cerevisiae deletion strains, locus YOR069W, strain VPS5, hits give low values 1.02 | S. cerevisiae deletion strains, locus YOR136W, strain idh2, hits give low values 1.02 | S. cerevisiae deletion strains, locus YOR144C, strain elg1, hits give low values 1.02 | S. cerevisiae deletion strains, locus YOR184W, strain ser1, hits give low values 1 | S. cerevisiae deletion strains, locus YOR231W, strain MKK1, hits give low values 1 | S. cerevisiae deletion strains, locus YOR316C, strain cot1, hits give low values 1.03 | S. cerevisiae deletion strains, locus YPL055C, strain LGE1, hits give low values 1.05 | S. cerevisiae deletion strains, locus YPL256C, strain CLN2, hits give low values 0.999 | S. cerevisiae deletion strains, locus YPR119W, strain clb2, hits give low values 1.02 | S. cerevisiae deletion strains, locus YPR141C, strain kar3, hits give low values 1.03 | S. cerevisiae deletion strains, locus YPR163C, strain tif3, hits give low values 1.02 | S. cerevisiae deletion strains, locus YPR167C, strain met16, hits give low values 1.02 | S. cerevisiae deletion strains, strain wtn01, hits give low values 1.02 | S. cerevisiae strains, strain wild type, hits give low values 1.03
